According to PubChem BioAssay AID1511 (Johns Hopkins Ion Channel Center, 2009):
In all, about 310,000 compounds went through this assay and about 1,600 (0.52%) were called active. This is one part of a sample in which actives are shown more often than they occur.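 The calls were made as follows: active = activation above the mean of controls blocked by dofetilide plus 5 SD; inactive = the rest.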

Biological target: Voltage-gated inwardly rectifying potassium channel KCNH2 (Homo sapiens) (UniProt Q12809)
Sequence (Q12809 whole entry, looked up): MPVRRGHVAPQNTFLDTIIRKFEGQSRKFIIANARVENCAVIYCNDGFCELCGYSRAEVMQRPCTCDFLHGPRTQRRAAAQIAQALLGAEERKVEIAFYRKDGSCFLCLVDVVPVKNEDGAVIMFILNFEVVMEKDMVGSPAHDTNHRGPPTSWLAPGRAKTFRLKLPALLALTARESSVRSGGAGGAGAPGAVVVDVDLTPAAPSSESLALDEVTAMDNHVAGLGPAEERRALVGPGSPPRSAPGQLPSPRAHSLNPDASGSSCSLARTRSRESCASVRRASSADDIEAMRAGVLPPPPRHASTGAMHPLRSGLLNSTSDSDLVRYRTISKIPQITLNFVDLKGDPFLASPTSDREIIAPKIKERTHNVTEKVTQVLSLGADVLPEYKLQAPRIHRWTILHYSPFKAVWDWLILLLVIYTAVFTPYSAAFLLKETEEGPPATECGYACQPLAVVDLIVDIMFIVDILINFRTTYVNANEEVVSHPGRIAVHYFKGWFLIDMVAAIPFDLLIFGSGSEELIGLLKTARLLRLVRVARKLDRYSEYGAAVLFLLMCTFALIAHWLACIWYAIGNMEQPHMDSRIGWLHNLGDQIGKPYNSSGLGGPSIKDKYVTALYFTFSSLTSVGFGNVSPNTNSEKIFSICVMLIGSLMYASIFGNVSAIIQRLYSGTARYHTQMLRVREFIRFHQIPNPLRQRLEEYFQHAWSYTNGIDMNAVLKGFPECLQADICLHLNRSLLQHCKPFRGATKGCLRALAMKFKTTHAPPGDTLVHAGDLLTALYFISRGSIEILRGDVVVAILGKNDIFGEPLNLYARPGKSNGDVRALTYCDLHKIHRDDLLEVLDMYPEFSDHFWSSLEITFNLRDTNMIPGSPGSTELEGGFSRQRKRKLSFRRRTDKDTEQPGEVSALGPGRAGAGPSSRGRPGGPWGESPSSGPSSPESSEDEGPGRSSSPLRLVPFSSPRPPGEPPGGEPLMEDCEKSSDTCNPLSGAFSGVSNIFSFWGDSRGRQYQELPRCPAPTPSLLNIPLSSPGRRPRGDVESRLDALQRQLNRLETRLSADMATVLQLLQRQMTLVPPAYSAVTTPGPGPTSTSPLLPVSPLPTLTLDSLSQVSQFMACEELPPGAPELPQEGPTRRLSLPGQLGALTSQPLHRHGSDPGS
Assay: hERG rescue from dofetilide block, primary screen, cell-based, CHO-hERG, FluxOR thallium flux, dofetilide IC70 (AID 1511);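 also: thallium influx through hERG after potassium depolarization seen as dye fluorescence rise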
Conditions: dofetilide IC70 present, at 10 µM, hits give high values

SMILES	activation (rescue from dofetilide block), less the hit threshold
CCCCCN1CC(O)=C(c2ccccc2)C1=N	5.35% (active)
OC1CN=C2Sc3ccccc3N2C1 (stereo not drawn)	4.61% (active)
COCCN1C=C2C(=O)C(C)(OC(=O)C3CCCC3)C(=O)C=C2C=C1c1ccsc1 (stereo not drawn)	-7.58% (inactive)
COc1ccc2c(c1)OC(O)(C(F)(F)C(F)F)CC2=O (stereo not drawn)	-2.37% (inactive)
CCc1ccc(NC(=O)C(=O)N/N=C(\C)CC(=O)NCCOC)cc1	6.83% (active)
N#Cc1c(N)nc2c(c1N)CC(C(F)(F)F)O2 (stereo not drawn)	-1.93% (inactive)
COc1ccc(CN2CCOC2=O)cc1OC	-6.78% (inactive)
O=C(O)c1cccc(N2C(=O)Nc3ccccc3N2O)c1	5.69% (active)
CC1(C)Cc2cccc(OCC(=O)Nc3nccs3)c2O1	7.68% (active)
COc1cc(Br)cc(/C=N/c2ncn[nH]2)c1O	-7.59% (inactive)
Cc1cc(C)c(NC(=O)CSc2nc3ccncc3[nH]2)c(C)c1	-2.72% (inactive)
CSc1cccc(NC(=O)CN2C(=O)COc3ccc(S(=O)(=O)N4CCOCC4)cc32)c1	-8.66% (inactive)
Cn1cc(S(=O)(=O)N2CCN(c3ccc(F)cc3)CC2)c(=O)n(C)c1=O	-3.11% (inactive)
O=C1NC(c2ccccc2)Oc2ccccc21 (stereo not drawn)	-10.1% (inactive)
COc1cc(OC)c(NC(=O)C2CCCN2C(=O)OCc2ccccc2)cc1Cl (stereo not drawn)	-14.7% (inactive)
O=Cc1c(NCCc2cccc(F)c2)c2ccccc2[nH]c1=O	-6.93% (inactive)
O=C(/C=C/c1ccco1)NC(=S)Nc1ccccc1Br	0.92% (inactive)
Cc1onc(-c2ccc(Cl)cc2)c1-c1ccnn1S(=O)(=O)c1ccc(Cl)cc1	-7.23% (inactive)
Cc1ccc(S(=O)(=O)Oc2ccc(/C=N/NC(=O)c3c(Cl)cnn3C)cc2)cc1	-18.1% (inactive)
CCCC(C(=O)N1CCOCC1)N1C(=O)C2C3C=CC(C3)C2C1=O (stereo not drawn)	4.64% (active)
Cc1cc(NC(=O)CSc2nc3ccccc3n2CC(C)C)no1	-8.27% (inactive)
CCc1cc2c(=O)c(-c3ccc(F)cc3)c(C(F)(F)F)oc2cc1OCC(=O)O	-11.1% (inactive)
COc1ccc2oc(N)c(C=O)c(=O)c2c1	-3.18% (inactive)
CN(c1ccccc1)S(=O)(=O)c1cc(C(=O)OCC(=O)N2CCN(C(=O)c3ccco3)CC2)ccc1Cl	5.23% (active)
CN(C)CCCn1c(=O)n(Cc2ccccc2)c(=O)c2c3c(sc21)CCCCC3	-10.2% (inactive)

SMILES	activation (rescue from dofetilide block), less the hit threshold
Cc1cc(C)cc(NC(=O)NC2CCCCCCC2)c1	-9% (inactive)
CCCN(CCC)S(=O)(=O)c1ccc(C(=O)NNC(=O)c2cc(OC)c(OC)c(OC)c2)cc1	-5.35% (inactive)
Clc1cccc(N=C2NN=C(c3ccc4c(c3)OCCO4)CS2)c1	-12.5% (inactive)
COc1ccc(CCNC(=O)CSCc2ccc(Br)cc2)cc1OC	-9.1% (inactive)
O=C(OCC(=O)N1CCN(C(=O)c2ccco2)CC1)c1cccc(O)c1	-4% (inactive)
O=C1c2ccccc2C(=O)N1Cc1cc(-c2ccccc2Cl)no1	11.4% (active)
Oc1ccc2ccccc2c1N=Nc1nccs1	29.7% (active)
CCNC(=S)Nc1ccc(OC(F)(F)F)cc1	-17.9% (inactive)
CCc1ccc(CN(C)C(=O)CCc2nnc(-c3ccc(-c4ccccc4)cc3)o2)nc1	-22.3% (inactive)
O=C1c2ccccc2C(=O)N1CCCc1nc(-c2ccccc2)no1	-6.67% (inactive)
C=CCN1C(=O)C(Cc2ccc(OCC)cc2)SC1=Nc1ccc(C(=O)O)cc1 (stereo not drawn)	5.1% (active)
O=C(CSc1nnnn1C1CCCC1)Nc1ccc2c(c1)OCCO2	6.54% (active)
O=C(NC1CCCC1)C(c1c(F)cccc1Cl)N(C(=O)c1csnn1)C1CC1 (stereo not drawn)	-2.39% (inactive)
CCC(C(=O)NC1CCCC1)N(C(=O)Cn1nnc(-c2ccc(C)o2)n1)c1ccc(OC)c(OC)c1 (stereo not drawn)	-1.5% (inactive)
Cc1cc(O)c(C2(O)C(=O)Nc3ccccc32)cc1C (stereo not drawn)	-4.06% (inactive)
CCN1CCc2nc(NC(=O)c3cc(F)c(F)cc3Cl)sc2C1	15.1% (active)
CS(=O)(=O)N(Cc1nc2sc3c(c2c(=O)[nH]1)CCCC3)C1CCCCC1	-10.9% (inactive)
CC(C)(C)c1cc(P(=O)(c2ccccc2)c2ccccc2)ccc1O	-11.2% (inactive)
CSc1ncccc1C(=O)Nc1nc2ccc(F)cc2s1	-5.7% (inactive)
CCc1ccc(NC(=O)COC(=O)c2cccs2)cc1	-2.35% (inactive)
CC1CC(C)CN(C(=O)CSc2ccsc2[N+](=O)[O-])C1 (stereo not drawn)	-2.19% (inactive)
CCc1nnc(NC(=O)c2c(O)c3c([nH]c2=O)CCCC3)s1	-12.7% (inactive)
CC(=O)Nc1ccc(NC(=O)CSc2nnnn2C2CCCCC2)cc1	-7.91% (inactive)
Cc1nn(C)cc1N1C(=O)c2cccc3c(N)ccc(c23)C1=O	-54.8% (inactive)
CCN(CC)C(=O)CSc1nnc(C2CCCCC2)o1	-6.69% (inactive)

SMILES	activation (rescue from dofetilide block), less the hit threshold
CCOC(=O)N1CCC(NC(=O)c2ccc3nc(N4CCOCC4)sc3c2)CC1	-5.7% (inactive)
CCOC(=O)c1c(C)oc2cc(Sc3ccccc3)c(O)c(O)c12	-5.84% (inactive)
O=C(Nc1ccc(OCC(=O)N2CCOCC2)cc1)c1cc(F)c(F)cc1Cl	-9.32% (inactive)
COc1ccc(S(=O)(=O)N2CCOC2CNC(=O)C(=O)NCc2ccncc2)cc1OC (stereo not drawn)	-6.76% (inactive)
COc1cc(-c2noc(C3CCCN(S(=O)(=O)c4cccc(Cl)c4)C3)n2)cc(OC)c1OC (stereo not drawn)	-11.3% (inactive)
Cc1ccc(NC(=O)CSCC(=O)NC2CCCCC2)cc1	-3.26% (inactive)
C=CCN1C(=O)C(Cc2cccc(Cl)c2)S/C1=N/N=C/c1ccco1 (stereo not drawn)	-5.7% (inactive)
O=C(O)CCCCOn1ccnc1	-8.74% (inactive)
Fc1ccc2nc(Nc3nc4c(s3)CCCC4)sc2c1	10.5% (active)
CC1CCCN(C(=O)c2ccc3c(c2)C(=O)N(CCC2=CCCCC2)C3=O)C1 (stereo not drawn)	-17.2% (inactive)
Cc1cccc(NC(=O)c2ccc([N+](=O)[O-])o2)c1	-12.5% (inactive)
COCCCNC(=O)[C@H]1N2C(=O)c3ccccc3C2SC1(C)C (stereo partly drawn)	-7.64% (inactive)
O=S(=O)(Nc1ccc2nc(-c3ccco3)[nH]c2c1)c1ccccc1	-13.3% (inactive)
Cc1cccc(C(=O)NC(=S)N(C)C2CCCCC2)c1	11.6% (active)
CCCNC(=O)COc1coc(CN2CCN(Cc3ccccc3)CC2)cc1=O	-2.43% (inactive)
C=CCNC(=S)NNC(=O)c1cc(Cl)ccc1OC	-3.41% (inactive)
O=C(COC(=O)c1cnc(Cl)c(Cl)c1)NCc1ccco1	40.4% (active)
COc1ccc(Cl)cc1C(=O)NNC(=S)NC1CCCC1	5.84% (active)
CCCCNC(=O)c1ccc(-n2c(=S)[nH]c3ccccc3c2=O)cc1	-10.5% (inactive)
C=CCc1cc(S(=O)(=O)c2ccc(O)c(CC=C)c2)ccc1O	-8.79% (inactive)
CC(C)C(NC(=O)c1ccc(Cl)cc1)C(=O)O (stereo not drawn)	-8.13% (inactive)
CCOC(=O)c1sc(=S)n2c1[nH]c(=O)c1ccc(C(=O)OC)cc12	77.9% (active)
Cc1cccc(NC(=S)NCCN(C2CCCCC2)C2CCCC2)c1	-7.92% (inactive)
O=S(=O)(NCCCc1ccccc1)c1ccc(Br)cc1	-3.29% (inactive)
CCCCCN1CC(O)=C(c2nc(-c3ccc(Cl)cc3)cs2)C1=N	-8.57% (inactive)

SMILES	activation (rescue from dofetilide block), less the hit threshold
O=C(CCc1ccccc1)NCCc1cccs1	-5.64% (inactive)
Cc1cc(C)c(NC(=O)CS(=O)CC(=O)Nc2cccnc2)c(C)c1 (stereo not drawn)	7.98% (active)
Cc1c(CN2CCC(CO)(CCOc3ccccc3)CC2)[nH]c2ccc(Cl)cc12	-21.9% (inactive)
CS(=O)(=O)c1sc(C(=O)NC(=S)Nc2ccc(OC(F)(F)F)cc2)c2c1C=CCC2	6.46% (active)
FC(F)(F)c1ccnc(Oc2ccc(C3=NCCS3)cc2)c1	-5.42% (inactive)
CCOC(=O)c1ccc(Nc2cc3ccccc3c(=O)[nH]2)cc1	-10.6% (inactive)
CCC1(C)Cc2c(sc3[nH]c(=S)n(Cc4ccccc4)c(=O)c23)CO1 (stereo not drawn)	32.2% (active)
O=C1CC(c2cccc(F)c2)C2=C(CCCC2=O)N1 (stereo not drawn)	-5.36% (inactive)
O=c1c2ccccc2ncn1CCCCOc1ccccc1F	-7.18% (inactive)
COc1ccc(-c2cn(-c3ccc(OC)cc3)c(=S)[nH]2)cc1	-3.47% (inactive)
CCc1nc2sc3c(Cl)ncnc3c2c2c1CCCC2	-13.4% (inactive)
Cn1c(SCC(=O)N2CCOCC2)nnc1-c1ccc(NC(=O)c2ccccc2F)cc1	6.37% (active)
CC(C)NC(=O)CCCn1c(=S)[nH]c2cc3c(cc2c1=O)OCO3	-9.07% (inactive)
COC(=O)c1sc(NC(=O)c2csc3c2CCCC3)nc1C	-6.43% (inactive)
CCOc1ccc(C(C)=O)cc1COC(=O)CNC(=O)c1cccs1	-15.3% (inactive)
Cc1cc(C(=O)NCCc2ccc(Cl)cc2)c(C)o1	-9.03% (inactive)
COc1ccc(/C=C2/S/C(=N/N=C3\CC4CCC3(C)C4(C)C)NC2=O)cc1 (stereo not drawn)	19.7% (active)
COCCCNC(=O)CN1C(=O)CSc2ccc(S(=O)(=O)N3CCOCC3)cc21	-5.64% (inactive)
O=C(/C=C/c1ccco1)NC(=S)N1CCCCC1	-8.68% (inactive)
Cc1cccc(C(=O)NCCCN(C)CCCNC(=O)c2cccc(C)c2)c1	-3.82% (inactive)
Cc1cccc(NC(=O)c2ccc3ccccc3n2)n1	-1.08% (inactive)
CC(C)C(C(=O)NCc1ccco1)N(CC1CCCO1)C(=O)CNS(=O)(=O)c1ccc(F)cc1 (stereo not drawn)	0.16% (inactive)
Cc1ccc(NC(=O)CCC(=O)c2ccc(Br)cc2)cc1	1.34% (inactive)
